Bioassay records deposited in PubChem BioAssay by several laboratories.
697 NFkB inh: lowers PMA/ionomycin-induced NF-kB signal in 697 B cells | 0.33% of 330,000 active | inhibition, % at 4 µM | 697 B-cell NF-kB luciferase reporter, 16 h | AID 435022; in the data active = inhibition above about 35%
Mdm2 MdmX PPI: human Mdm2/MdmX binding inhibition; AID 485346; inhibition, % at 8 µM; 3% of 330,000 active; SaOS-2 split-luciferase Mdm2/MdmX complementation, luminescence;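 active = inhibition of at least 50% at 8 µM in the primary screen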
Target sequence (O15151 whole entry, looked up): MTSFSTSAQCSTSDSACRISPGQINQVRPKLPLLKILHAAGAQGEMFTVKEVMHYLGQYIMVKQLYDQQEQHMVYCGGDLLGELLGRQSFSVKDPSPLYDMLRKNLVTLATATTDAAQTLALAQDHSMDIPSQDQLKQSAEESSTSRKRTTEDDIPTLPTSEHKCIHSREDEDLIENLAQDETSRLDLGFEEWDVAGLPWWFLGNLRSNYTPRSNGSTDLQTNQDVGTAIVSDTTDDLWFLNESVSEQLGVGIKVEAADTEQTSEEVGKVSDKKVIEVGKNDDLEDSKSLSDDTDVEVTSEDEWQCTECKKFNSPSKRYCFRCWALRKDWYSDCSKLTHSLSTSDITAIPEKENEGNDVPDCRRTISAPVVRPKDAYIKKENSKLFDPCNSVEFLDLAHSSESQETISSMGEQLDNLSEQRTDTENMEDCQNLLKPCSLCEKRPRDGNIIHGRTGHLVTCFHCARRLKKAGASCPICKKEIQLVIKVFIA
Target sequence (Q00987 whole entry, looked up): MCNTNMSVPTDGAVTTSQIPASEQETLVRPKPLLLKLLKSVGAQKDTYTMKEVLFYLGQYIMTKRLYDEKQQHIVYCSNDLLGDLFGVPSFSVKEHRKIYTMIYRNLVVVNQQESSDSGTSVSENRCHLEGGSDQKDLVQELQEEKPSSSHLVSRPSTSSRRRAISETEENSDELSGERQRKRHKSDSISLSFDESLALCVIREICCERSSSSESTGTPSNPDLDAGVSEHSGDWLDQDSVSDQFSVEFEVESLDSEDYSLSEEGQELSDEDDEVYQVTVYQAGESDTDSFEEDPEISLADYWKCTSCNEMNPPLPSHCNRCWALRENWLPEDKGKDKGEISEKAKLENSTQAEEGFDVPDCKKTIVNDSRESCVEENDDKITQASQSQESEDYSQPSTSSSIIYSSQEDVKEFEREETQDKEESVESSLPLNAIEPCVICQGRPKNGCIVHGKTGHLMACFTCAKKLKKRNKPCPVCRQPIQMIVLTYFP
Gli-Sufu block: Gli-Sufu pathway antagonism. Sufu-KO-LIGHT fibroblasts, Gli luciferase reporter luminescence. inhibition, % at 5 µM. 0.74% of 340,000 active. AID 588413;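 active = inhibition above about 55%, limit read from the data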;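 note: 0% = DMSO-treated cells and 100% = wells with medium but no cells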
Jurkat NFkB inh: lowers PMA/ionomycin-induced NF-kB signal in Jurkat cells; PMA/ionomycin-induced NF-kB luciferase reporter, luminescence; inhibition, % at 4 µM; 0.53% of 330,000 active; AID 435003; in the data active = inhibition above about 50%
CSC inhib: blocks cancer stem cells. cancer stem cell-like cells viability, luminescence. inhibition, % at 7.5 µM. 1.1% of 300,000 active; in the data active = inhibition above about 75%; tested in HMLE shEcad cells
Beta apoptosis: beta cell apoptosis inhibition; INS-1E cytokine-induced death, ATP luminescence, 48 h; percent of positive-control rescue, neutral wells zero; protection from apoptosis, % (test concentration not listed); 0.8% of 300,000 active; AID 435005;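 active = Every replicate reaches about 75%, or at least half do and their mean reaches it too, limit read from the data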;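 note: 0% = cytokine-treated negative control wells and 100% = positive control rescue; higher means more ATP so stronger rescue from cytokine killing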
Gli antag conf: confirmation of Gli-SUFU pathway antagonists. shares compounds with Gli-Sufu block. Sufu-KO-LIGHT cells, Gli luciferase reporter, luminescence. inhibition, % at 5 µM. 40% of 2,500 active. AID 602428;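 active = mean inhibition at 5 µM reaching about 45%, limit read from the data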;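 note: plate controls were DMSO-treated cells for no effect and wells lacking cells for full effect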
Gli cytotox: counter-screen for Gli-SUFU antagonists: cytotoxicity | shares compounds with Gli-Sufu block | Sufu-KO-LIGHT cells cytotoxicity, ATP luminescence | cytotoxicity, % at 5 µM | 32% of 2,500 active | AID 651994;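 active = mean cytotoxicity at 5 µM above about 25%, limit read from the data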;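 note: cells exposed to compound overnight for roughly 16 to 18 hours; plate controls were DMSO wells with cells for no effect and medium without cells for full effect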
Wnt3a counter: Wnt3a reporter inhibition counter-screen; AID 651995; inhibition, % at 6.25 µM; shares compounds with Gli-Sufu block; 20% of 2,500 active; Wnt-LIGHT cells, Wnt3a-driven luciferase reporter, luminescence;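 active = mean inhibition above about 25%, limit read from the data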
* = called active by the depositor. Compounds with a hit are over-represented: about 4.5% of the library has one in this group of screens.

Screening COc1cccc(/C=C/c2ccncc2)c1OC returned 697 NFkB inh -32, Mdm2 MdmX PPI -26, Gli-Sufu block 56*, Jurkat NFkB inh -10, CSC inhib -4, Beta apoptosis -4, Gli antag conf 46*, Gli cytotox 21 and Wnt3a counter -1.
O=C(OCC(=O)N1CCCC1)c1cc(=O)c2ccccc2o1 was read as 697 NFkB inh 9, Mdm2 MdmX PPI 2, Gli-Sufu block 54, Jurkat NFkB inh -17, CSC inhib 15, Beta apoptosis -1, Gli antag conf 15, Gli cytotox 7 and Wnt3a counter -1.
Screening COc1ccc(CNCC(O)(c2ccccc2)c2ccccc2)cc1 returned 697 NFkB inh -3, Mdm2 MdmX PPI 23, Gli-Sufu block 3, Jurkat NFkB inh 3, CSC inhib -4 and Beta apoptosis 3.
Cc1cc(-c2nnc(CCC(=O)NCc3ccc(OC(F)(F)F)cc3)o2)no1 was read as 697 NFkB inh 12, Mdm2 MdmX PPI 4, Gli-Sufu block -55, Jurkat NFkB inh -1, CSC inhib -5 and Beta apoptosis -9.
`O=C(NCCc1ccccc1)C1CCC(CNS(=O)(=O)c2ccccc2)CC1` (stereo not given) gave 697 NFkB inh 18, Mdm2 MdmX PPI -2, Gli-Sufu block 50, Jurkat NFkB inh 1, CSC inhib 1, Gli antag conf 10, Gli cytotox -7 and Wnt3a counter -18.
`O=S(=O)(NCc1cccs1)c1ccc(Br)cc1` gave 697 NFkB inh 11, Mdm2 MdmX PPI 0, Gli-Sufu block 3, Jurkat NFkB inh 4 and CSC inhib -1.
